SENP6 block – SENP6 protease inhibition; Q9GZR1; Recombinant SENP6 catalytic domain, aminoluciferin luminescence; inhibition, % at 10 µM; actives 1.8% (n = 330,000); AID 2599;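 active = inhibition above about 50% at the single tested dose, limit read from the data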;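 also: plate controls were DMSO wells with enzyme for no effect and DMSO wells lacking enzyme for full effect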
SENP8 block-1 – inhibitors of human SENP8 protease | recombinant SENP8, Nedd8 substrate fluorescence | Q96LD8 | inhibition, % at 20 µM | AID 602440 | actives 0.64% (n = 360,000); in the data active = inhibition mostly above about 40%, no sharp cut-off; inactive = mostly below about 27%
HSP90 inh – HSP90 refolding inhibition in rabbit reticulocyte lysate; luciferase refolding luminescence, 3 h; inhibition, % at 5.6 µM; actives 0.91% (n = 290,000); AID 1789;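 active = inhibition above the screen-wide mean plus 3 SD, computed separately per campaign, cut at about 16% in these data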;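 also: 0% = DMSO wells and 100% = 60 µM geldanamycin wells; inhibitors lower the luminescence because luciferase stays unfolded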
SENP7 block – SENP7 protease inhibition; Q9BQF6; recombinant SENP7, Z-RLRGG-aminoluciferin luminescence, 40 min; inhibition, % at 5 µM; actives 1.5% (n = 330,000); AID 434973;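 active = inhibition above about 50% at the single test dose, limit read from the data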;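 also: plate controls were DMSO with enzyme for no effect and no enzyme buffer wells for full effect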
Target sequence (Q9BQF6 706-1050 limits assumed): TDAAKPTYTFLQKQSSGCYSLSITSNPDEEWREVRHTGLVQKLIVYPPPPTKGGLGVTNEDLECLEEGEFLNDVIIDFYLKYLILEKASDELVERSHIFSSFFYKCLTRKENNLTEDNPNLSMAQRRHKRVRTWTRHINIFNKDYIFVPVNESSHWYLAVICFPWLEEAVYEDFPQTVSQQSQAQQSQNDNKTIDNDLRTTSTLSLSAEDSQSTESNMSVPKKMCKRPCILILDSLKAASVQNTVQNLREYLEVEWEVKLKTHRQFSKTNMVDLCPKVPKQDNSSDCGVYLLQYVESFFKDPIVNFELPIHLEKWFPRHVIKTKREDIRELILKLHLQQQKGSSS
LGR2 antag – blocks bursicon-induced cAMP signaling via Drosophila LGR2. HEK293 LGR2, CRE-luciferase, bursicon-stimulated, 4 h. inhibition, % at 9.99 µM. actives 0.35% (n = 380,000). AID 720647;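 active = drop in luminescence signal, shown as inhibition above about 50% in the replicate tests, limit read from the data, passing the limit was not always enough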;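 also: agonist challenge used bursicon conditioned medium at about half maximal strength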
SENP8 block-2 – blocks the human protease SENP8 | Q96LD8 | purified SENP8, Z-RLRGG-aminoluciferin cleavage, luminescence | inhibition, % at 10 µM | actives 1.2% (n = 330,000) | AID 2540; in the data active = inhibition above about 50%
SENP8 conf – human SENP8 inhibition, confirmed; inhibition, % at 12.5 µM; actives 40% (n = 6,200); shares compounds with SENP7 block; Recombinant SENP8, Z-RLRGG-aminoluciferin luminescence, 60 min;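 active = mean inhibition across replicates above about 50%, limit read from the data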
SENP6 confirm – confirmation of human SENP6 protease inhibitors | recombinant SENP6, Z-RLRGG-aminoluciferin luminescence | shares compounds with SENP7 block | actives 58% (n = 6,200) | inhibition, % at 12.5 µM
SENP7 conf – confirmation of human SENP7 protease inhibitors | shares compounds with SENP7 block | recombinant SENP7, Z-RLRGG-aminoluciferin luminescence, 40 min | inhibition, % at 12.5 µM | actives 69% (n = 6,200)
Casp3 SENP sel – caspase-3 inhibition (SENP selectivity assay); purified caspase-3, Z-DEVD-aminoluciferin luminescence, 60 min; actives 60% (n = 6,200); inhibition, % at 12.5 µM; shares compounds with SENP7 block;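 active = mean inhibition above about 50%, limit read from the data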;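 also: plate controls were enzyme with DMSO for no effect and wells without caspase-3 for full effect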
Target sequence (P42574 28-227 limits assumed): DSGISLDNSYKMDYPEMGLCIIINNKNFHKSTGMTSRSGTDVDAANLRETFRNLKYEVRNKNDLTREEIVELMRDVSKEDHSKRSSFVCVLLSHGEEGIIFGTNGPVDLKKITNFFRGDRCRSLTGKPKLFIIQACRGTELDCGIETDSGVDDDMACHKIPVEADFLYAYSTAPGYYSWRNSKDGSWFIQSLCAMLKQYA
SENP luc ctr – luminescence interference (SENP counter-screen); Pre-incubated SENP8/Z-RLRGG-aminoluciferin, luciferase luminescence interference; actives 39% (n = 6,200); inhibition, % at 12.5 µM; shares compounds with SENP7 block;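 active = mean inhibition above about 50% when retested at one dose, limit read from the data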;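 also: plate controls were DMSO wells with completed reaction for no effect and substrate without enzyme for full effect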
* marks the source's active call; other numbers are inactive results; i = inactive; x = no result shown. A selection: hits, their analogues and other compounds. The true share with any hit is near 2.3%.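 The calls were made as follows, unless noted: active = mean inhibition above about 50% in the one-dose retest (limit read from the data); inactive = the rest.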

SMILES	SENP6 block	SENP8 block-1	HSP90 inh	SENP7 block	LGR2 antag	SENP8 block-2	SENP8 conf	SENP6 confirm	SENP7 conf	Casp3 SENP sel	SENP luc ctr
CC(=O)/C(N=Nc1ccc(C(=O)O)cc1)=C(\C)O	76*	26	-2	67*	9	44	58*	58*	87*	92*	73*
CC(=O)Nc1ccc(-c2nnn(CC(=O)c3ccc(F)cc3)n2)cc1Cl	82*	17	-3	-1	2	1	14	9	3	-2	-1
C[C@H](CO)N1C[C@H](C)[C@@H](CN(C)C(=O)Nc2ccccc2)Oc2ncc(-c3cccnc3)cc2C1=O	x	x	x	x	-13	x	x	x	x	x	x
COc1cc(NC(=O)n2ncc3cc(Cl)ccc32)cc(OC)c1	38	23	-2	28	-31	54*	-24	-1	18	20	-11
COc1ccc2oc(-c3ccco3)cc(=O)c2c1	81*	-462	-3	80*	-76	61*	10	26	49	55*	9
CCC(=O)N[C@H]1C=C[C@H](CC(=O)NCc2cc(F)cc(F)c2)O[C@H]1CO	x	x	x	x	2	x	x	x	x	x	x
O=[N+]([O-])c1ccc(N/N=C/c2cccc(O)c2)cc1	82*	-64	-3	53*	-125	77*	90*	89*	94*	37	86*
Cc1ccc(S(=O)(=O)Nc2cccc3c2O[C@H](CN(C)C(=O)Nc2ccc(F)cc2)[C@H](C)CN([C@H](C)CO)C3=O)cc1	x	x	x	x	11	x	x	x	x	x	x
Cc1noc(C)c1S(=O)(=O)Nc1ccc2c(c1)CC(=O)N([C@H](C)CO)C[C@@H](C)[C@@H](CN(C)Cc1ccc(-c3ccccc3)cc1)O2	x	x	x	x	8	x	x	x	x	x	x
CC(C)NC(=O)Nc1ccc2c(c1)CC(=O)N([C@H](C)CO)C[C@H](C)[C@@H](CN(C)Cc1ccc3c(c1)OCO3)O2	x	x	x	x	-8	x	x	x	x	x	x
O=C(Nc1ccncc1)Nc1cccc(Cl)c1Cl	15	3	-4	-4	-21	-2	x	x	x	x	x
COc1ccc(-c2csc(-c3ccccc3)n2)c(OC)c1	93*	-79	0	89*	-34	84*	82*	91*	96*	74*	26
O=C(CCc1ccccc1)NC(c1cccs1)c1cc(Cl)c2cccnc2c1O (stereo not drawn)	x	2	2	x	23	x	x	x	x	x	x
Cc1ccccc1-c1nc2cc(Cl)ccc2o1	16	10	-2	81*	x	58*	10	69*	94*	44	13
COc1ccc(S(=O)(=O)Nc2ccc3c(c2)C(=O)N([C@@H](C)CO)C[C@H](C)[C@@H](CN(C)S(=O)(=O)c2ccc(F)cc2)O3)cc1	x	x	x	x	-2	x	x	x	x	x	x
Cc1ccccc1C(=O)O/N=C(\N)c1ccncc1	62*	5	-1	65*	x	30	42	41	79*	81*	55*
COCCCNC(=O)CN(c1cc(Cl)ccc1OC)S(=O)(=O)c1ccc(C)c([N+](=O)[O-])c1	73*	17	-2	-6	13	-10	6	3	-10	-5	-2
COc1cc(C(=O)Nc2sc3c(c2C#N)CCN(C(C)=O)C3)cc(OC)c1OC	18	-388	1	11	-25	11	x	x	x	x	x
CC(=O)c1ccc(S(=O)(=O)N2CCN(C(C)=O)CC2)cc1	5	12	2	3	-10	7	x	x	x	x	x
COc1cccc(OCc2nc3ccccc3[nH]2)c1	67*	25	-1	74*	-81	65*	73*	72*	93*	86*	75*
CCOc1ccc(/C=C/C(=O)c2ccccc2)cc1	76*	-5	5	83*	6	70*	-24	83*	88*	33	80*
O=c1cc(-c2ccccc2)[nH]c2nc3ccccc3n12	88*	-307	8	98*	x	88*	2	64*	64*	72*	5
O=C(O)c1cc(-c2ccc(/C=C3\NC(=O)N(c4ccccc4)C3=O)o2)ccc1Cl	24	i	1	8	6	3	x	x	x	x	x
COc1cccc(/C=N/Nc2ccc(S(=O)(=O)O)cc2)c1O	17	-95	-2	-10	x	4	x	x	x	x	x
CC(=O)NN1C(=O)/C(=C\c2ccc(O)cc2)SC1=S	69*	16	0	54*	-23	60*	63*	61*	85*	82*	74*
SMILES	SENP6 block	SENP8 block-1	HSP90 inh	SENP7 block	LGR2 antag	SENP8 block-2	SENP8 conf	SENP6 confirm	SENP7 conf	Casp3 SENP sel	SENP luc ctr
Cc1ccc(/C(N)=N/OC(=O)c2cccs2)cc1	73*	9	1	67*	26	68*	58*	65*	91*	73*	60*
Cc1cccc(C(=O)Oc2ccc(/C=N/O)cc2)c1	76*	5	1	3	-67	69*	77*	73*	89*	74*	73*
O=C(CC(Nc1ccc(Cl)cc1)C(=O)O)c1ccccc1 (stereo not drawn)	92*	-108	-3	81*	x	77*	42	86*	78*	67*	35
CCCN1C[C@@H](C)[C@H](OC)CN(C)C(=O)c2ccc(NC(=O)c3ccccc3)cc2OC[C@@H]1C	x	x	x	x	8	x	x	x	x	x	x
CO[C@@H]1CC[C@@H]2CCN(C)C(=O)C[C@@H](c3ccccc3)CN(C)C(=O)c3cccc(C#N)c3OC[C@H]1O2	x	x	x	x	-4	x	x	x	x	x	x
O=[N+]([O-])c1ccc(N=Nc2c(Cl)cc(O)cc2Cl)cc1	x	37	-2	x	22	x	x	x	x	x	x
CC1=C(N2CCOCC2)CCC1=O	-1	13	x	2	-16	-1	x	x	x	x	x
CCCCN1C2CCCC1CC(NC(=O)c1ccccc1Cl)C2 (stereo not drawn)	-12	22	-6	83*	-7	-7	-8	-3	-6	-3	-5
O=c1cc(CCl)[nH]c2nc3ccccc3n12	-8	-354	1	-5	-2	-12	x	x	x	x	x
CC(C)CCNC(=O)c1ccc(NC(=O)C2=CSCCO2)cc1	7	-5	-3	3	-9	-5	x	x	x	x	x

Screening data as filed in PubChem.
